D1 PAM – Potentiators of Human D1 Dopamine Receptor: qHTS; D(1A) dopamine receptor (Homo sapiens), P21728; HEK293 TREx D1 cells, calcium flux, dopamine EC20 potentiation; potentiation, % at 10 µM; 0.036% of 360,000 active; AID 504651, 2011; in the data active = potentiation above about 30%
D1 antag – Antagonist of Human D 1 Dopamine Receptor: qHTS; D(1A) dopamine receptor (Homo sapiens), P21728; HEK293 TREx D1 cells, calcium flux, dopamine EC80; hits give low values; activity change, negative = inhibition, % at 10 µM; 3.2% of 360,000 active; in the data active = activity change below about -30%
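Inducible Hek293 Trex D1 cells (tetracycline, overnight, 30 C). Calcium dye 30–90 min RT. Antagonist mode: EC80 dopamine added after 180 s compound read.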
DRD3 agonist – qHTS of D3 Dopamine Receptor Agonist: qHTS; D3R DiscoveRx beta-arrestin cells, luminescence, 90 min; max activation, %; 0.58% of 410,000 active; AID 652048, 2013; in the data active = max activation above about 30%
Target sequence (P35462 whole entry, looked up): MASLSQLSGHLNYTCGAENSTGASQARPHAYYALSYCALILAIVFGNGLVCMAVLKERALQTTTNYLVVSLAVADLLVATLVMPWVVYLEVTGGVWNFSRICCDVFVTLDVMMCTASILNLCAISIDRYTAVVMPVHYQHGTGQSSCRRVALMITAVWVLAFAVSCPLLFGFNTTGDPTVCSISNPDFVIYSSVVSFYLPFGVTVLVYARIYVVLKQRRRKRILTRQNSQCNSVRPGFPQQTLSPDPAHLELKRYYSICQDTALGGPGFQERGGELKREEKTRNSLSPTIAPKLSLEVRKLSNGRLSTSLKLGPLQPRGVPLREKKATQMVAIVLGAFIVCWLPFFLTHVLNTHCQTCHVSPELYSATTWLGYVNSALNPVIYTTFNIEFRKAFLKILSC
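Agonist mode: compounds and dopamine controls were applied to plated cells for 90 min at 37 degrees C after an overnight attachment at 1500 cells/well. Luminescent read-out followed 30 - 60 minutes at room temperature with DiscoveRx detection reagent.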
BCR signal inh – qHTS Assay to Find Inhibitors of Chronic Active B-Cell Receptor Signaling; ABC-DLBCL IkBa-CBG/CBR reporter, luminescence ratio, 4 h; Potency, µM (top dose mostly 46.1 µM), most hits filed as inhibitors; 0.05% of 340,000 active; active = well fitted inhibition curve with a large enough effect in the signal ratio, with a control signal flat, not every such curve was filed as active; inconclusive = small, poorly fitted or top-dose-only effect, or effect the other way, or a change in a side signal; the % refers to the signal ratio
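Compounds up to 46 uM were incubated four hours with TMD8 cells whose green CBG68 luciferase is fused to IkappaBalpha; red CBR luminescence normalised the signal, and concentration-effect curves were fitted to fusion, red and ratio data.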
D3 antag – qHTS of D3 Dopamine Receptor Antagonist: qHTS. D3R cells, DiscoveRx beta-arrestin luminescence, antagonist mode; hits give low values. max response, negative = inhibition, %. D(3) dopamine receptor (Homo sapiens), P35462. 2.5% of 360,000 active; in the data active = max response below about -50%; inconclusive = no clear call, values can overlap the other calls
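Cells expressing the human receptor were seeded at 1500 cells/well, incubated overnight at 37 degrees C in 5% CO2, then exposed to library compounds with dopamine controls for 90 minutes at 37 degrees C before luminescent detection.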
D1 ag – Allosteric Agonists of the Human D1 Dopamine Receptor: qHTS | AID 504660, 2011 | D(1A) dopamine receptor (Homo sapiens), P21728 | activation, % at 2 µM | 1% of 360,000 active | HEK293 T-REx D1 cells, calcium flux, agonist mode; in the data active = activation above about 30%
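Inducible HEK293 T-REx D1 cells, force-coupled to calcium signalling, were plated at 4000 cells/well with tetracycline and held overnight at 30 C. After no-wash calcium dye loading, compound-evoked calcium rise over 180 s flagged agonists.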
Numbers stand for hits; – = inactive; ? = inconclusive; · = no result given. The list is not random: actives were taken first. Their share in the collection is about 6%.

SMILES	D1 PAM	D1 antag	DRD3 agonist	BCR signal inh	D3 antag	D1 ag
O=C(COc1ccc2c3c(c(=O)oc2c1)CCC3)N[C@@H](CSCc1ccccc1)C(=O)O	–	–	–	–	–	–
CC(=O)c1ccc(NC(=O)CCCSc2nc(-c3ccco3)cc(C(F)(F)F)n2)cc1	–	–	–	·	·	–
Cc1ccc(-c2csc(=Nc3ccccc3)n2Cc2ccc3c(c2)OCO3)cc1C	–	–	–	·	·	–
COC(=O)c1ccc(NC(=O)c2cn(-c3ccccc3)nc2-c2ccncc2)cc1	–	–	–	–	-67.2	–
S=C(NCCc1ccc(Cl)cc1)NC1CCCCC1	–	-41	–	?	?	–
Cc1nn(-c2ccccc2)c(C)c1/C=N/n1c(-c2ccncc2)n[nH]c1=S	–	–	–	?	-52	–
O=C(C[n+]1cc(-c2ccccc2)n2c1CCC2)Nc1nc(-c2ccc(F)cc2)cs1	–	–	–	–	–	–
CCOC(=O)c1c(C)[nH]c(C)c1C(=O)COC(=O)c1ccc(S(=O)(=O)N(CC)CC)cc1	–	–	–	–	–	–
CCN1CCN(c2ncc3c(n2)CCN(Cc2ccc(C)s2)C3)CC1	–	-32	–	·	·	–
COCc1nn2c(N)c(-c3ccccc3)cnc2c1-c1ccccc1	–	-35	–	–	–	–
COc1ccc(CCNc2ncnc3c2cnn3-c2ccc(C)c(Cl)c2)cc1	–	-62.6	30.2	–	·	–
CC1CCN(C(=O)c2ccc(COc3ccccc3Cl)o2)CC1	–	-36	–	?	?	–
CCCCc1ccc(C(=O)N/C(=C\c2ccc(C)cc2)C(=O)NC2CCCCC2)cc1	–	–	–	·	·	–
CSc1nncc(/C(C)=N\Nc2cccc(C)c2)n1	–	–	–	–	–	–
O=C(O)C/C(=C\c1ccc(N2CCOCC2)c([N+](=O)[O-])c1)c1nc2ccccc2s1	–	–	–	?	–	–
COc1cccc2oc(-c3ccco3)cc(=O)c12	–	–	–	–	-54.4	–
CCCCNC(=O)c1nc(-c2ccncc2)oc1-c1ccccc1	·	·	–	·	–	·
COc1ccc(C(C)=O)cc1CN(c1ccccc1OC)S(=O)(=O)c1cccs1	–	-93.5	–	–	–	–
Cc1ccc(C(=O)Nc2cccc(C(=O)OCc3cc(=O)n4nc(C5CC5)sc4n3)c2)cc1	–	–	–	·	·	33
CC(=O)N1CCCc2cc(S(=O)(=O)N3CCC(C(=O)NCc4ccc(N(C)C)cc4)CC3)ccc21	–	–	–	·	·	–
O=C(COc1ccc2c3c(c(=O)oc2c1)CCC3)N[C@@H](Cc1ccccc1)C(=O)O	–	–	33	–	–	–
Cc1cccc(Nc2c([N+](=O)[O-])c(=O)n(C)c3ccccc23)c1	–	–	–	–	–	–
COc1ccc2c(CN(C)c3ccccc3)cc(=O)oc2c1	–	–	–	15µM	–	–
Cc1ccc(S(=O)(=O)N2C[C@H]3n4c(=O)ccc(=O)n4C[C@H](OC(=O)NCc4ccccc4F)[C@@]3(O)C2)cc1	·	·	–	·	–	·
Cc1cccc(NC(=O)CSc2nc3[nH]c(=O)cc(O)c3s2)c1	–	-32	–	–	–	–
O=C(CSc1nc2c(c(=O)n1-c1ccc(Cl)cc1)SCC2)NCC1CCCO1 (centres undefined)	–	-32	–	·	?	–
Cc1ccc(C(=O)Nc2nnc(COCCO)s2)cc1	·	·	–	·	–	·
CC(C)(C)c1ccc2c(S(=O)(=O)O)c(C(C)(C)C)ccc2c1	·	·	–	·	·	·
COc1cccc(-c2ccc3c(N)c(C(=O)c4ccc(Cl)cc4)sc3n2)c1	–	–	–	·	·	97.6
